Shiga toxin inh – Shiga toxin inhibition; inhibition, % at 38.7 µM; 290,000 tested, 9.2% active; Vero cells, Shiga toxin protein synthesis inhibition reporter; in the data active means inhibition mostly above about 28%, no sharp cut-off; inactive means mostly below about 43%; further: 0% is about no effect
CHX counter – counter-screen for Shiga toxin inhibitors: cycloheximide protein synthesis inhibition; cell reporter, cycloheximide protein synthesis inhibition counterscreen; max response, %; 300,000 tested, 12% active; AID 2314; in the data active means max response mostly above about 13%, no sharp cut-off; inactive means mostly below about 14%; further: read at 38.3 µM for the half of the compounds with a filed dose; 0% is about no effect
Pf growth 48h – inhibits P. falciparum growth in the first generation, 48 h | P. falciparum luciferase growth in erythrocytes, 48 h | Potency, µM (highest dose often 28.7 µM), without a hit: top-dose activity change, negative = inhibition, actives largely listed as inhibitors | 310,000 tested, 5.9% active | AID 504832; further: potency means the concentration at half of the fitted maximal effect; on the % scale 0 is the no-effect control and ±100 the full control effect
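Firefly luciferase activity from engineered P. falciparum reports growth; inhibitors lower the luminescent signal. Cultures contained 2% hematocrit erythrocytes at 0.1% final parasitemia.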
SARS PLP yeast – blocks SARS-CoV papain-like protease in a yeast assay; S. cerevisiae expressing SARS-CoV PLpro, growth rescue; Potency, µM (top dose mostly 32.9 µM), for inactives: at the highest dose activity, positive = growth rescue, most hits filed as activators; 330,000 tested, 0.19% active; calls by dose curve; further: potency means the concentration at half of the fitted maximal effect; 0% is about no effect; nearly all actives have a fitted effect of over 55% in size
AMA1-RON2 inh – AMA1-RON2 (P. falciparum) interaction inhibition | AlphaScreen AMA1-biotinylated RON2 peptide binding | Potency, µM (highest dose often 58.2 µM), for the others: at the top dose activity change, negative = inhibition, usual class: inhibitors | 360,000 tested, 0.2% active;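 further: potency means the concentration at half of the fitted maximal effect; 0% = vehicle wells and -100% = peptide control; nearly all actives have a fitted effect of over 45% in size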
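AMA1 (3D7) with his tag at 25 nM final met compounds first, then biotinylated RON2 peptide at 25 nM; detection used donor plus acceptor beads, 10 µg/mL apiece, read by AlphaScreen after 30 min at room temperature.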
Pf growth 96h – P. falciparum growth inhibition at 96 hour, primary screen for plastid delayed-death inhibitors. Potency, µM (highest dose often 28.7 µM), without a hit: top-dose activity change, negative = inhibition, usual class: inhibitors. 320,000 tested, 6.9% active. AID 504834. P. falciparum luciferase reporter growth, 96 h; further: potency means the concentration at half of the fitted maximal effect; on the % scale 0 is the no-effect control and ±100 the full control effect
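Two parasite generations (96 h, 37 C, 5% CO2) of compound exposure in infected erythrocytes (0.05% parasitemia, 2% hematocrit). Luciferase-reporter P. falciparum; decreased luminescence indicates inhibited growth, aimed at apicoplast-acting delayed death.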
The depositor's hits bear a star; [ ] = remark or other dose. Shown are actives, neighbours in structure and some others; about 19% of the full set was active somewhere. Unless noted, the call rests on the fitted dose curve; in most records, active means well fitted curve in the direction sought with a large enough effect; inconclusive means small, poorly fitted or top-dose-only effect, or another doubt; inactive means no such curve, though single readings can be large; an effect the other way counts as inactive or inconclusive.

`CCn1c(SCc2nc3cc(OC)c(OC)cc3c(=O)[nH]2)nnc1-c1ccncc1` gave Shiga toxin inh 10, CHX counter -7, Pf growth 48h 2%, SARS PLP yeast -1%, AMA1-RON2 inh 10% and Pf growth 96h -2%[5.75 µM].
For CCOc1ccc(C(=O)CSc2nnc(N)s2)cc1 the results were Shiga toxin inh 73*, CHX counter 30, Pf growth 48h 56%, SARS PLP yeast 2%, AMA1-RON2 inh 11% and Pf growth 96h -18%.
Screening COc1ccc(OC)c(Nc2ncnc3ccc(Br)cc23)c1 returned Shiga toxin inh -9, CHX counter -4, Pf growth 48h inconclusive, AMA1-RON2 inh 21% and Pf growth 96h inconclusive.
Screening CCOc1ccccc1Oc1cn[nH]c1-c1ccc(O)cc1O returned Shiga toxin inh -14, CHX counter -5, Pf growth 48h 8.3µM*, SARS PLP yeast 0%, AMA1-RON2 inh 44% and Pf growth 96h 9.3µM*.
For COc1ccc(NC(=O)c2ccc(Cl)c(S(=O)(=O)N3CC(C)OC(C)C3)c2)cn1 (stereo not given) the results were Pf growth 48h 8.3µM*, SARS PLP yeast 1%, AMA1-RON2 inh 0% and Pf growth 96h 10µM*.
Screening O=C(Cc1c[nH]c2ccccc12)Nc1nc2ccccc2[nH]1 returned Shiga toxin inh 74*, CHX counter 26*, Pf growth 48h 19%, SARS PLP yeast 0%, AMA1-RON2 inh 21% and Pf growth 96h inconclusive.
`CC1CC(C)CN(CC(O)COCc2ccccc2F)C1` (stereo not given) gave Shiga toxin inh -7, CHX counter -3, Pf growth 48h 30%, SARS PLP yeast -2%, AMA1-RON2 inh -10% and Pf growth 96h 44%.
Screening COc1ccc(CN2C(=O)CC(=O)NC2=O)cc1 returned Shiga toxin inh -15, CHX counter -10, Pf growth 48h 1%, SARS PLP yeast 0%, AMA1-RON2 inh 2% and Pf growth 96h 4.1µM*.
O=C(O)[C@H]1CN(C/C=C/P(=O)(O)O)CCN1 was read as Pf growth 48h -2% and Pf growth 96h 12%.
For Cc1ccc(-n2c(=O)[nH]c3c(C(N)=O)nc(CC(C)C)nc32)cc1 the results were Shiga toxin inh 10, CHX counter -2, Pf growth 48h inconclusive, SARS PLP yeast 1%, AMA1-RON2 inh 19% and Pf growth 96h 1.7µM*.
`CCn1c(=O)cc(OCC(=O)NCc2cccs2)c2ccccc21` gave Shiga toxin inh -18, CHX counter -6, Pf growth 48h 7%, SARS PLP yeast 1%, AMA1-RON2 inh 5% and Pf growth 96h 35%.
`O=C(CCc1nnc(CCc2ccccc2)o1)NC(c1cccnc1)C(F)(F)F` (stereo not given) gave Shiga toxin inh 18, CHX counter 1, Pf growth 48h 23%, SARS PLP yeast -1%, AMA1-RON2 inh 5% and Pf growth 96h 12%.
CN(C(=O)c1c[nH]c(=O)cc1C(F)(F)F)c1ccc(Cl)cc1 was read as Shiga toxin inh -4, CHX counter -2, Pf growth 48h inconclusive, SARS PLP yeast 0%, AMA1-RON2 inh -4% and Pf growth 96h inconclusive.
Cc1ccc(OCCC(=O)OCC(=O)NCCNC(=O)COC(=O)CCOc2ccc(C)cc2)cc1 was read as AMA1-RON2 inh 3%.
CNc1nc(-c2cccs2)cc(C(F)(F)F)c1C#N was read as Shiga toxin inh -12, CHX counter -2, Pf growth 48h 21%, SARS PLP yeast 1%, AMA1-RON2 inh 21% and Pf growth 96h 56%.
`O=C(/C=C/Nc1ccc(Nc2ccccc2)cc1)c1cccs1` gave Shiga toxin inh 103*, CHX counter 63*, Pf growth 48h 237%, SARS PLP yeast -2%, AMA1-RON2 inh inconclusive and Pf growth 96h -20%.
Screening CCOc1cc(C(c2c(C)[nH][nH]c2=O)c2c(C)[nH][nH]c2=O)ccc1OS(=O)(=O)c1ccc(C)cc1 returned Shiga toxin inh 5, CHX counter -4, Pf growth 48h 15µM*, SARS PLP yeast -5% and AMA1-RON2 inh 49%.

Compound activity from PubChem.
